These results are taken from PubChem BioAssay AID588855 (National Center for Advancing Translational Sciences (NCATS), 2011).

SMILES strings stand for the structures. The whole screen tested about 410,000 compounds, of which about 5,000 (1.2%) were called active. Not shown: some 13% with an inconclusive outcome. The entries come from a sample that favours actives as a whole. Values without a mark were called inactive. Calls come from the whole dose curve; as a rule, active = well fitted inhibition curve with a large enough effect; inconclusive = small, poorly fitted or top-dose-only effect; inactive = no such curve, though single readings can be large or run the other way.
% is set by controls: 0 for no effect and ±100 for the full control effect; potency is the fitted concentration of half-maximal effect.

The nature of this assay: qHTS for Inhibitors of TGF-b. Note: nearly all actives have a fitted effect of over 65% in size. Particulars: HepG2 CAGA-GFP TGF-b/SMAD3 reporter, GFP fluorescence, 18 h, TGF-beta stimulated, 500 pg/mL final; series mostly up to 46.1 µM; activity, negative = inhibition: at the top concentration. In outline:
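Cell-based qHTS in HEPG2 carrying a CAGA-GFP Smad reporter; compounds added before 500 pg/mL final TGF-beta, 18 h incubation at 37 degrees C, GFP fluorescence quantified per cell by imaging cytometry.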
In general terms: In qHTS, concentration-response curves come from the screen itself.
On to `O=C(NCCc1ccc(Cl)cc1)c1ccc2nc(CCc3ccccc3)oc2c1`, for which the “activity, negative = inhibition” value is 9.09%.

Take `CCOC(=O)C1=C(N)N(c2ccc(C)cc2)C2=C(C(=O)CCC2)C1c1cccs1` (centres undefined): the Potency is 11.2 µM (active).

On to `O=C(Cn1nc(Cc2cccnc2)c2ccccc2c1=O)NCC1COc2ccccc2O1` (centres undefined), for which the Potency result is “inactive”.

Take `COc1ccc(OCC(=O)Nc2cccc(C(=O)OCc3cc(=O)n4nc(C)sc4n3)c2)cc1`: the “activity, negative = inhibition” value is 0.41%.

In the case of `CCOC(=O)C1CCN(c2nc3c(S(=O)(=O)c4ccc(CC)cc4)nnn3c3ccc(Cl)cc23)CC1`, the “activity, negative = inhibition” value is 0.965%.

With `CC1=C(C(=O)N(C)C)CC(CC(=O)NCCc2ccccn2)C(=O)N1CCC1=CCCCC1` (centres undefined), the “activity, negative = inhibition” value is 8.09%.

Regarding `CC(=O)c1ccc(-c2cnc3c(NC=O)cc(-c4cccc(NS(C)(=O)=O)c4)cn23)cc1`, the Potency was 7.08 µM (active).

For the compound `O=C(C1COc2ccccc2O1)N(Cc1cccnc1)c1nc2c(F)cc(F)cc2s1` (centres undefined), the “activity, negative = inhibition” value is -13.3%.

With `Cc1cccnc1C(NC(=O)C1CCN(Cc2ccc(Cl)c(Cl)c2)CC1)c1ccc(Cl)cc1` (centres undefined), the Potency was 11.2 µM (active).

`CCN(CC)S(=O)(=O)c1ccc(N2CCOCC2)c(NC(=O)c2ccc(=O)n(C)n2)c1`: the “activity, negative = inhibition” value was 2.21%.

Regarding `COc1ccc(CCNCc2c(C(=O)O)c(C)n(Cc3cccc(C)c3)c2C)cc1OC`, the “activity, negative = inhibition” value was 5.3%.

For the compound `COc1ccc(-c2onc(C)c2C)cc1S(=O)(=O)NCCc1ccccc1`, the “activity, negative = inhibition” value is 0%.

With `Cc1csc(NCC(=O)c2c[nH]c3ccccc23)n1`, the “activity, negative = inhibition” value is -1.4%.

Turning to `COc1ccc(CN2CCC(=O)c3ccccc3S2(=O)=O)cc1`, the “activity, negative = inhibition” value was -1.44%.

Regarding `O=C(Nc1cccc(Cl)c1)c1csnn1`, the “activity, negative = inhibition” value is 18.8%.

For `COc1ccccc1-c1cc2nc(C)c(CCC(=O)O)c(C)n2n1`, the “activity, negative = inhibition” value is 25.9%.

As to `Cc1cc(C)cc(NC(=O)Cc2csc(C)n2)c1`, the “activity, negative = inhibition” value is 0%.

Regarding `O=C(CCC(=O)N1CCN(S(=O)(=O)c2ccc(Cl)cc2)CC1)NCc1cccc(C(F)(F)F)c1`, the Potency was 7.08 µM (active).

`CCOc1ccc2nc(C(=O)N3CCCC(C)C3)sc2c1` (centres undefined): the “activity, negative = inhibition” value is 3.8%.

In the case of `COc1ccc(C(F)(F)F)cc1NC(=O)c1sc2nc(-c3cccs3)ccc2c1N`, the “activity, negative = inhibition” value was 7.6%.

Regarding `CC(C)CC(=O)Nc1nnc(S(=O)(=O)N(C)c2ccc(Cl)cc2)s1`, the “activity, negative = inhibition” value was -2.24%.

Regarding `COc1ccc(C2C(=O)N(C3CCCCC3)CC(=O)N2Cc2ccccc2Cl)cc1OC` (centres undefined), the “activity, negative = inhibition” value is 0.844%.

With `CCC(=O)N1c2ccccc2CC1C(=O)N1CCN(c2ccccc2F)CC1` (centres undefined), the “activity, negative = inhibition” value is -0.708%.

With `CC1CC(C)CN(C/C=C/c2ccccc2[N+](=O)[O-])C1` (centres undefined), the “activity, negative = inhibition” value was -22.1%.

For the compound `O=C(Nc1nnc(S(=O)(=O)N2CCOCC2)s1)c1cccc(Br)c1`, the “activity, negative = inhibition” value is -20.5%.

With `Cc1ccc(CCNC(=O)c2nnc(Cc3cccc(F)c3)o2)cc1`, the “activity, negative = inhibition” value is -9.99%.

With `COc1ccccc1NC(=O)c1oc2ccccc2c1NC(=O)C(C)C`, the “activity, negative = inhibition” value was -0.0648%.

`CNCCCOc1cc2nc(N3CCCN(C)CC3)nc(NC3CCN(C)CC3)c2cc1OC`: the “activity, negative = inhibition” value was 22%.

`N#Cc1ccccc1Cn1cnc2nc3c(cc2c1=O)CCCC3`: the “activity, negative = inhibition” value is 0%.

On to `CN(c1ccccc1)S(=O)(=O)c1cc(C(=O)OCC(=O)N2CCN(C(=O)c3ccco3)CC2)ccc1Cl`, for which the Potency is 10 µM (active).

Regarding `CC(=O)c1ccc(Nc2nc(C(N)c3ccccc3)cs2)cc1` (centres undefined), the “activity, negative = inhibition” value is -0.831%.

In the case of `CCOC(=O)c1ccc(NC(=O)CNC(=O)c2ccco2)cc1`, the “activity, negative = inhibition” value is 1.66%.

With `CCc1ccc(C(CNc2nc(C(F)(F)F)nc3ccccc23)N(C)C)cc1` (centres undefined), the Potency is 11.2 µM (active).

Take `O=S(=O)(c1ccccc1)N1CCc2ccccc21`: the “activity, negative = inhibition” value was -0.156%.

With `Cc1ccc(C)c(S(=O)(=O)n2nc(C)c(S(=O)(=O)N3CCC(C)CC3)c2C)c1`, the “activity, negative = inhibition” value was 1.69%.

With `Cc1onc(C(=O)NN)c1C(=O)N1CCN(C(c2ccccc2)c2ccccc2)CC1`, the “activity, negative = inhibition” value is 3.15%.

For `Cc1cccc(CN2Cc3cccc4c3[C@H](C=CC4)CC2=S)c1`, the “activity, negative = inhibition” value was -11.3%.

Consider `Cc1ccc(CN2CC(N3CCC(Cc4ccccc4)CC3)CS2(=O)=O)cc1` (centres undefined), for which the Potency was 14.1 µM (active).

For the compound `CCN(CC)C(=O)C1=C(C)N(Cc2ccc(C(C)(C)C)cc2)C(=O)C(CC(=O)NCc2cccc3ccccc23)C1` (centres undefined), the Potency is 17.8 µM (active).

Take `O=C(Nc1ccc(Br)cn1)c1ccc([N+](=O)[O-])o1`: the Potency is 10 µM (active).

Consider `O=C(c1snnc1-c1ccccc1)N1CCOCC1`, for which the “activity, negative = inhibition” value was -0.268%.

With `CCOC(=O)CNC(=O)/C(=C\c1ccc(F)cc1)NC(=O)c1ccccc1`, the “activity, negative = inhibition” value was 5.26%.

As for `CCn1c(=O)c2cc(C(=O)Nc3cccc(C(C)=O)c3)sc2c2ccccc21`, the “activity, negative = inhibition” value was 36.2%.

Turning to `CCOC(=O)Nc1ccc2c(c1)N(C(=O)CN1CCN3CCCC3C1)c1ccccc1CC2` (centres undefined), the “activity, negative = inhibition” value was -0.581%.

For the compound `O=C(NCc1ccc(F)cc1)c1ccc2nc(N3CCCCC3)sc2c1`, the “activity, negative = inhibition” value was -18.5%.

As to `O=C(OCC(=O)N1CCN(C(=O)c2ccco2)CC1)c1cccc(O)c1`, the “activity, negative = inhibition” value was -8.99%.

Take `Fc1ccc2[nH]c3c(N4CCN(Cc5ccc6c(c5)OCO6)CC4)ncnc3c2c1`: the Potency was 17.8 µM (active).

Take `COc1ccc(C2=NC(c3ccncc3)=Nc3ccc(Br)cc3N2)cc1`: the “activity, negative = inhibition” value is -2.9%.

For `COc1ccc(N2C(=O)CSC23C(=O)N(Cc2cccc(F)c2)c2ccccc23)cc1Cl` (centres undefined), the “activity, negative = inhibition” value was 0.856%.
